From PubChem BioAssay AID602364 (National Center for Advancing Translational Sciences (NCATS), 2012) come the findings set out here.

Records with an inconclusive call do not appear. Activity calls are given as the source filed them. Calls come from the whole dose curve; as a rule, active = well fitted inhibition curve with a large enough effect; inconclusive = small, poorly fitted or top-dose-only effect; inactive = flat fitted curve, though single readings scatter.

In this test the target is Luciferin 4-monooxygenase (Photinus pyralis) (UniProt P08659). The experiment in a line: FLuc inhibitory activity for the follow-up compounds in a biochemical assay with 1mM ATP. The settings on record: purified P. pyralis luciferase, luminescence; series mostly up to 57.5 µM. The source says: NCGC Assay Overview: Firefly (Photinus pyralis) luciferase is one of the most commonly used transcriptional reporters. It is considered one of the more dynamically responsive reporters - that is, responsive to changes in reporter transcription - as it requires no post-translational modifications and is enzymatically active directly after protein synthesis (Wood, 1998). With no endogenous expression in mammalian cells and without the requirement of external excitation, it offers very little background signal, thus generally providing excellent signal to background for most assays. Previous profiling work to determine the prevalence of compounds that affect FLuc enzymatic activity (PubChem AID 411) identified that ~3% of the MLSMR library (then at ~72K) inhibited FLuc. […] Of the compounds identified in this profile that inhibited FLuc, 151 compounds were selected for further analysis, in an effort to better understand their mode of inhibiting FLuc. The assay described here was to determine the activity of the compounds in a FLuc assay that contained a KM concentration of D-luciferin and a high concentration (1mM) of ATP.
Luciferin 4-monooxygenase (Photinus pyralis), sequence (P08659 whole entry, looked up): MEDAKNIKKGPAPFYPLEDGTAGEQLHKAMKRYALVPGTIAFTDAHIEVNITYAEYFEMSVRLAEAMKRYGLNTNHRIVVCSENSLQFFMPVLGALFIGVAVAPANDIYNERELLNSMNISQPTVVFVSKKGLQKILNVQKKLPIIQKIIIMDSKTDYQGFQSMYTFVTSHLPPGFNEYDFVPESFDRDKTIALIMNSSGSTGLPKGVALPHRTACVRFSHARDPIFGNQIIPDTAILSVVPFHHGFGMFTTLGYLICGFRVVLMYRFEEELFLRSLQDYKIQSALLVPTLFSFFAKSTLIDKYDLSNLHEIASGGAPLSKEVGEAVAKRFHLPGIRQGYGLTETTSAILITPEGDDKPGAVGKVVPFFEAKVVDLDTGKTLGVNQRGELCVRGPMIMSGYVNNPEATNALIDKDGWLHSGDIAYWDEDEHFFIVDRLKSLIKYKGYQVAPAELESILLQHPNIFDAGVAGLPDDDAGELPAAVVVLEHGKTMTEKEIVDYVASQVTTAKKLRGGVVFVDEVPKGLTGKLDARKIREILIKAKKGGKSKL
NCGC Assay Protocol Summary: Reagents: 50mM Tris acetate, pH 7.5; 10mM Mg acetate; 10uM D-luciferin (Sigma #L9504); 1mM ATP; 0.01% Tween-20; 0.05% BSA; 10nM P. pyralis luciferase (Sigma #L9506) Control compounds used were two known firefly luciferase inhibitors (3-(5-(3-chlorophenyl)-1,2,4-oxadiazol-3-yl)benzoic acid and 5-(2-fluorophenyl)-3-phenyl-1,2,4-oxadiazole), and DMSO. Three microliters containing firefly luciferase substrates in buffer (final concentrations: 50mM Tris acetate, pH 7.5, 10mM Mg acetate, 0.01% Tween-20, 0.05% BSA, 10uM D-luciferin, 1mM ATP) are dispensed into each well of a Greiner white, solid-bottom 1536-well format plate using a flying reagent dispenser (FRD). These assay plates were then treated with 23nL of compound or DMSO using a Kalypsys pin tool, which allows for delivery of a 12-point intraplate titration of each compound to the assay plate (quantitative HTS), with a final compound concentrations ranging from approximately ~60uM to 0.3nM. One microliter of firefly luciferase in […] Tris-acetate buffer was then delivered by FRD to each well for a final enzyme concentration of 10nM. Luciferase activity was then measured using a ViewLux CCD imager (PerkinElmer), with an average exposure time of 2-30 seconds (2X binning, medium/high gain).
Turning to `COc1ccc2nc(NC(=O)c3cccs3)sc2c1`, the Potency is 7.3 µM (active).
Then `Cc1ccc(S(=O)(=O)N2CCN(C(=O)c3ccccc3-c3nc4ccccc4s3)CC2)c(C)c1`, with “inactive”; and `Nc1ccc2nc(-c3ccc(O)cc3)sc2c1`, with 0.183 µM (active); and `CC(C)c1ccc(-c2nc3ccccc3s2)cc1`, with 0.0411 µM (active).
Next, `O=C(Nc1cccc(-c2nc3ccccc3s2)c1)C1=COCCO1`: 25.9 µM (active); `O=C(Nc1ccccc1C(=O)O)c1ccc(NC(=O)C2CCCO2)cc1` (stereo not given): 20.6 µM (active); `CN(C)c1cccc(C(=O)Nc2ccc(-c3nc4ccccc4s3)cc2)c1`: 0.819 µM (active).
On to `CC(C)(C)NC(=O)c1ccccc1-c1nc2ccccc2s1`, for which the Potency entry was “inactive”.
With `COc1cc(OC)cc(C(=O)Nc2ccccc2-c2nc3ccccc3s2)c1`, the Potency entry is “inactive”.
Then `Cc1ccc(C(=O)Nc2ccc(C(=O)O)cc2)cc1S(=O)(=O)Nc1ccccc1`, with “inactive”; and `CCOc1c(Cl)cc(C(=O)Nc2ccccc2C(=O)O)cc1Cl`, with 18.3 µM (active); and `O=S(=O)(c1ccc(-c2nc3ccccc3s2)cc1)N1CCCC1`, with 0.919 µM (active).
In the case of `Cc1ccc2nc(-c3ccc(NC(=O)CN4CCN(C(=O)c5ccco5)CC4)cc3)sc2c1`, the Potency is 4.11 µM (active).
Then `O=C(O)c1cccc(NC(=O)c2ccc(S(=O)(=O)c3ccccc3)cc2)c1`, with 11.6 µM (active).
Then `COc1cc(OC)cc(-c2nc3ccccc3s2)c1`, with 4.11 µM (active); and `O=C(O)c1ccc(NC(=O)c2ccccc2NC(=O)c2ccccc2Cl)cc1`, with “inactive”; and `O=C(COC(=O)c1ccccc1[N+](=O)[O-])c1ccc2c(c1)OCO2`, with 0.0046 µM (active).
Then `COc1cccc(OC)c1C(=O)Nc1cccc(C(=O)Nc2cccc(C(=O)O)c2)c1`, with 4.61 µM (active); and `O=C(Nc1ccccc1C(=O)O)c1cccc(S(=O)(=O)Nc2ccc(Br)cc2)c1`, with “inactive”; and `COc1ccc(C(=O)Nc2ccccc2-c2nc3ccccc3s2)c(OC)c1`, with “inactive”.
For the compound `O=C(Nc1ccccc1C(=O)O)c1cccc(NC(=O)c2ccccc2Cl)c1`, the Potency is 20.6 µM (active).
Next, `O=C(O)c1cccc(NC(=O)c2cccc(S(=O)(=O)N3CCc4ccccc4C3)c2)c1`: 18.3 µM (active); `CCOC(=O)N1CCN(CC(=O)Nc2nc3ccc(OC)cc3s2)CC1`: “inactive”.
Then `CC(C)CC(=O)Nc1cccc(C(=O)Nc2ccccc2C(=O)O)c1`, with 18.3 µM (active); and `O=C(Nc1ccccc1C(=O)O)c1ccc(NC(=O)C2CCCCC2)cc1`, with 32.6 µM (active); and `Nc1ccc(-c2nc3ccc(N)cc3s2)cc1`, with 0.103 µM (active).
Then `CC(C)(C)C(=O)Nc1ccc(-c2nc3ccccc3s2)cc1`, with 0.0259 µM (active); and `Nc1ccc(-c2nc3cc(N)ccc3s2)cc1`, with 0.259 µM (active).
On to `COc1ccc2nc(NC(=O)c3ccc([N+](=O)[O-])o3)sc2c1`, for which the Potency is 3.26 µM (active).
Then `Cc1ccc(NS(=O)(=O)c2ccc(Cl)c(C(=O)Nc3cccc(C(=O)O)c3)c2)cc1`, with “inactive”.
Then `Cc1ccc2sc(-c3ccc(NC(=O)c4cc(-n5cnnc5)ccc4Cl)cc3)nc2c1`, with 1.63 µM (active); and `COc1ccc2nc(NC(=O)c3cnccn3)sc2c1`, with 0.517 µM (active); and `NC(=O)Cc1ccc2sc(-c3ccccc3)nc2c1`, with 1.16 µM (active).
Next, `O=C(Nc1ccc(-c2nc3ccccc3s2)cc1)C1=COCCO1`: 0.0183 µM (active); `Cc1c(NS(C)(=O)=O)cccc1-c1nc2ccccc2s1`: 10.3 µM (active); `COc1ccc2nc(NC(=O)c3ccc(S(=O)(=O)N4CCCC(C)C4)cc3)sc2c1` (stereo not given): “inactive”.
Consider `Oc1ccc(-c2nc3ccccc3s2)c(O)c1`, for which the Potency is 2.59 µM (active).
Regarding `CCCOc1cccc(C(=O)Nc2ccc(-c3nc4ccccc4s3)c(Cl)c2)c1`, the Potency result is “inactive”.
Then `CCOc1ccc2nc(NC(=O)Cc3cccs3)sc2c1`, with 3.66 µM (active).
For the compound `O=C(O)c1ccc(NC(=O)c2cccc(C(=O)Nc3ccc(C(=O)O)cc3)c2)cc1`, the Potency entry was “inactive”.
